What all share (assay): NCI-60 one-dose screen, 48 h (100 = growth as untreated, 0 = no growth, -100 = all killed)
The subject of one test is DU-145 prostate. The settings on record: 10 µM unless noted.
In the next test the test system is K-562 leukemia. Conditions: 10 µM unless noted.
The test system of a further test is MALME-3M melanoma. Conditions: 10 µM unless noted.
Another test concerns MDA-MB-231 breast. Conditions: 10 µM unless noted.
The test system of the next test is RXF 393 renal. Conditions: 10 µM unless noted.
For a further test, the system named is SF-268 CNS. Conditions: 10 µM unless noted.
In a further test the test system is SF-295 CNS. Conditions: 10 µM unless noted.
The subject of the next test is SF-539 CNS. Conditions: 10 µM unless noted.
The next test has as its system UACC-257 melanoma. The settings on record: 10 µM.
The next test has as its system M14 melanoma. Conditions: 10 µM unless noted.

This is part of a sample that, as a whole, favours compounds with a hit. Of some 83,000 tested, about 20% had one in any assay.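 Note: values are percent growth. 100 is the growth of untreated cells, values between 100 and 0 indicate rising inhibition; between -100 and 0 indicates cell death.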 A number with no mark means an inactive call. The source made the active and inactive calls. How the source made its calls: active means growth percent below 10; inactive means the rest.

For `CCOC(=O)CC(C#N)(CC(=O)OCC)C(=O)OCC`, the growth was 113% with DU-145 prostate; 111% in the test on K-562 leukemia; 127% in the test with MALME-3M melanoma; 101% in the test with MDA-MB-231 breast; 99.6% with RXF 393 renal; 111% in the test on SF-268 CNS. The growth in the test with SF-295 CNS is 101%; in the test on SF-539 CNS, 107%; in the test on UACC-257 melanoma it was 73.9%; in the test with M14 melanoma, 102%.
In the case of `O=c1oc2cc(OS(=O)(=O)c3ccccc3)c(Cl)cc2c2c1CCCCCC2`, the growth in the test on DU-145 prostate is 93.6%; with K-562 leukemia, 84.9%; in the test on MALME-3M melanoma, 106%; in the test on MDA-MB-231 breast, 89.4%; in the test on RXF 393 renal it was 90.8%; in the test with SF-268 CNS, 100%. Besides, the growth in the test with SF-295 CNS is 92.6%; with SF-539 CNS, 78.4%; in the test on UACC-257 melanoma it was 92.8%; in the test on M14 melanoma, 80.3%.
As for `COc1ccc(/C=C/c2nc(N3CCOCC3)c3nc(Cl)c(Cl)cc3n2)cc1OC`, the growth in the test on DU-145 prostate was 101%; with K-562 leukemia, 77.7%; in the test with MALME-3M melanoma, 144%; in the test with MDA-MB-231 breast it was 110%; in the test with RXF 393 renal, 109%; in the test with SF-268 CNS, 105%. Besides, the growth in the test on SF-295 CNS is 87.9%; in the test on SF-539 CNS, 98.8%; with UACC-257 melanoma it was 111%; in the test with M14 melanoma it was 103%.
With `Cc1sc(N=Nc2ccc(N(C)C)cc2)[n+]([O-])c1C`, the growth in the test on DU-145 prostate was 102%; in the test on K-562 leukemia it was 121%; in the test with MALME-3M melanoma it was 91.2%; in the test with MDA-MB-231 breast, 96.2%; in the test on RXF 393 renal it was 79.7%; in the test on SF-268 CNS, 95.7%. Also, the growth in the test with SF-295 CNS was 106%; in the test on SF-539 CNS it was 100%; in the test on UACC-257 melanoma, 105%; with M14 melanoma, 99.8%.
Consider `COc1ccc(/C=C/c2nc(N3CCOCC3)c3cc(F)c(F)cc3n2)cc1OC`, for which the growth with DU-145 prostate was 53.5%; in the test with K-562 leukemia it was 16.4%; in the test on MALME-3M melanoma, 42.3%; in the test with MDA-MB-231 breast, 55.4%; in the test on RXF 393 renal it was 48.6%; in the test on SF-268 CNS, 53.5%. The growth in the test with SF-295 CNS is 19.3%; in the test with SF-539 CNS, 56.8%; in the test with UACC-257 melanoma it was 20.5%; in the test on M14 melanoma it was 28%.
For `Nc1c(C(=O)Nc2ccccc2)sc2nc3c(cc12)CCCCC3`, the growth in the test with DU-145 prostate was 4.69% (active); in the test with K-562 leukemia, 14.8%; in the test on MALME-3M melanoma, -5.3% (active); in the test with MDA-MB-231 breast, 22.2%; in the test with RXF 393 renal, -5.96% (active); in the test on SF-268 CNS, 30.5%. Also, the growth in the test on SF-295 CNS is -4.71% (active); in the test on SF-539 CNS, 7.96% (active); in the test with UACC-257 melanoma, 41.5%; in the test with M14 melanoma, 6.74% (active).
Turning to `CC(=O)OC[Si](C)(C)c1ccccc1`, the growth was 113% with DU-145 prostate; 102% in the test with K-562 leukemia; 110% in the test on MALME-3M melanoma; 105% in the test on MDA-MB-231 breast; 107% in the test with RXF 393 renal; 103% in the test with SF-268 CNS. The growth is 91.6% in the test with SF-295 CNS, 96.2% with SF-539 CNS, 92.3% in the test on UACC-257 melanoma and 97.8% with M14 melanoma.
Turning to `Cc1cc(C)c(S(=O)(=O)N2CCN(c3cc4c(cc3F)c(=O)c(C(=O)O)cn4C3CC3)CC2)c(C)c1`, the growth in the test on DU-145 prostate is 71.4%; in the test on K-562 leukemia, 63.5%; in the test on MALME-3M melanoma, 59.7%; in the test on MDA-MB-231 breast it was 84.6%; in the test with RXF 393 renal it was 51.3%; in the test with SF-268 CNS it was 56.7%. Moreover, the growth in the test on SF-295 CNS is 33.3%; in the test on SF-539 CNS, 46.5%; in the test with UACC-257 melanoma, 86.9%; in the test with M14 melanoma it was 63.5%.
As for `COc1ccc(/C=C\c2cc(OC)c(OC)c(OC)c2)c(NS(=O)(=O)c2ccc(C(C)(C)C)cc2)c1O`, the growth was -0.37% (active) in the test on DU-145 prostate; 13.2% in the test on K-562 leukemia; 108% with MALME-3M melanoma; 8.45% (active) with MDA-MB-231 breast; 22.6% in the test on RXF 393 renal; 24.5% in the test on SF-268 CNS. Moreover, the growth in the test on SF-295 CNS was 16.9%; in the test with SF-539 CNS it was 2.6% (active); in the test on UACC-257 melanoma it was 65.7%; in the test with M14 melanoma it was 14.9%.
On to `CC(C)(C)OC(=O)N[C@@H](Cc1ccccc1)C(=O)N(Cc1ccccc1)C1(C(=O)NCc2ccccc2)CCN(Cc2ccccc2)CC1`, for which the growth is 75.6% in the test on DU-145 prostate; 11% in the test on K-562 leukemia; 25.6% in the test on MALME-3M melanoma; 22.9% with MDA-MB-231 breast; 61.9% with RXF 393 renal; 58.5% in the test with SF-268 CNS. For the same compound, the growth with SF-295 CNS was 39.2%; in the test with SF-539 CNS, 47.2%; with UACC-257 melanoma, 24.2%; in the test with M14 melanoma, 40.2%.
Take `COc1cc(-c2cc(/C=C3\CCCCC3=O)[nH]n2)cc(OC)c1OC`: the growth in the test with DU-145 prostate was 95.4%; with K-562 leukemia, 79.4%; in the test on MALME-3M melanoma, 101%; in the test with MDA-MB-231 breast, 94.6%; in the test on RXF 393 renal, 96.1%; with SF-268 CNS it was 96.8%. For the same compound, the growth in the test with SF-295 CNS was 96.4%; with SF-539 CNS, 103%; in the test on UACC-257 melanoma, 95%; in the test on M14 melanoma, 101%.

The record behind these values is PubChem BioAssay (NCI).
